Assay results published in the supplement of paper PMC11732987, “Enantioselective OTUD7B fragment discovery through chemoproteomics screening and high-throughput optimisation” (Communications Chemistry, 2025).

Experiments:
Assay in all cases: log2 ratio of Biotin-Ahx-Ub-VS probe labelling (fragment/DMSO); higher = less target engagement (more negative = stronger competition), active = hit call of the paper (q ≤ 0.05, log2 ratio ≤ -1)
Conditions in all cases: compound concentration: 200 uM; treatment time: 3 h
USP19 = biological target: T1, USP19 (UniProt O94966)
T1 sequence (whole entry): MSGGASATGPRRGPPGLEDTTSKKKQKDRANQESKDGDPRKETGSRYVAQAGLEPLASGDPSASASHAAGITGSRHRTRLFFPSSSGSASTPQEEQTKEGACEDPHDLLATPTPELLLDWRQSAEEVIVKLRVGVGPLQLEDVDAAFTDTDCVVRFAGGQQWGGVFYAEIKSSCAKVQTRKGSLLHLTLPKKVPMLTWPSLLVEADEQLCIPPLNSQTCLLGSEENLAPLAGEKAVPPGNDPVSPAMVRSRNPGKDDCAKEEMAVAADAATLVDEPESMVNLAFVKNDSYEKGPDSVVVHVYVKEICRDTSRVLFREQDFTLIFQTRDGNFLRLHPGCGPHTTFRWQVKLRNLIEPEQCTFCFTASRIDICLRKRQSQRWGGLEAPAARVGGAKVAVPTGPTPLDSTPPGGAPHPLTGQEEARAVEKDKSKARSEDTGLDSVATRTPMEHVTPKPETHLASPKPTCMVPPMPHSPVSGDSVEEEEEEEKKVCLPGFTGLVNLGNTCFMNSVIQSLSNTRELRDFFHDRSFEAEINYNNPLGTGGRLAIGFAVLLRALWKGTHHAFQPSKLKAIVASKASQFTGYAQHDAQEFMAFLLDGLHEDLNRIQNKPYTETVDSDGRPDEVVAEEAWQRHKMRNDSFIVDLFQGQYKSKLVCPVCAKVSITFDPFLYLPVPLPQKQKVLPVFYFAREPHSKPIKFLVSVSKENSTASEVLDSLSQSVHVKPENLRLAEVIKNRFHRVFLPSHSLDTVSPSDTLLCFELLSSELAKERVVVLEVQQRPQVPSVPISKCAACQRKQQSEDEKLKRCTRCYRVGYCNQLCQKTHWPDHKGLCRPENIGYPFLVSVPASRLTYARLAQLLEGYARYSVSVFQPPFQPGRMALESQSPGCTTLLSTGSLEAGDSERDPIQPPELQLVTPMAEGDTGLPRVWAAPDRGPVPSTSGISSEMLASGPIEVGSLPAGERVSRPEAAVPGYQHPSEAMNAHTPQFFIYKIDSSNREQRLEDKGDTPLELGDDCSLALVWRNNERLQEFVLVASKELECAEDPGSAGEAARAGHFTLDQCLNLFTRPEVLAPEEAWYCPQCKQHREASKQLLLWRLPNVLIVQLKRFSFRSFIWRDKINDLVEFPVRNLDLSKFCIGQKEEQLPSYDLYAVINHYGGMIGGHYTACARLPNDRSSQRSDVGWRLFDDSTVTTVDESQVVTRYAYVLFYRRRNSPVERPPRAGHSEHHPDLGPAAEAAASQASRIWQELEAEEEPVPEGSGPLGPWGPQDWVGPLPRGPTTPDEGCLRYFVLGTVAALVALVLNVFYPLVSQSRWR
Method in brief: (§1)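 The table lists average log2 ratios of fragment over vehicle, from an unpaired t-test on global-median-normalised Spectronaut label-free quantities. Proteins with ≥2 unique peptides were used. Samples were HEK293T lysate (495 µg) treated in triplicate with fragment at 200 µM or vehicle for 3 h, then with Biotin-Ahx-Ub-VS (0.5 µM final) for 1 h, with labelled DUBs NeutrAvidin-enriched and run by diaPASEF LC-MS/MS.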

USP22 = biological target: T2, USP22 (UniProt Q9UPT9)
T2 sequence (whole entry): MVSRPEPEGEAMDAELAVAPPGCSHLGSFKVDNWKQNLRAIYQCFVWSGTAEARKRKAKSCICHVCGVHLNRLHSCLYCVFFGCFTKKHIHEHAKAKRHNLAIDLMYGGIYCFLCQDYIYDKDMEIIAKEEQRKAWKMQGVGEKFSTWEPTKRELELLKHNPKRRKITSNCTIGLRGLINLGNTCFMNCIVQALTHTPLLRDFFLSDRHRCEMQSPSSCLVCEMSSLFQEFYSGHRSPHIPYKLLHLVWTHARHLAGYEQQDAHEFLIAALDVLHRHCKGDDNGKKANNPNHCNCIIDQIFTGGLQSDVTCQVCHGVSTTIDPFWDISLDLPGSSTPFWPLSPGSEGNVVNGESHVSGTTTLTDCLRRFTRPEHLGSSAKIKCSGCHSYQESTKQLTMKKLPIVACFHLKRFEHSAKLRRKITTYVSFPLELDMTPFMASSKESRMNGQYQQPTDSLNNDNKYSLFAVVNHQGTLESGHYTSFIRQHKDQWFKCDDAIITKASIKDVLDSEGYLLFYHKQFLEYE
Method in brief: as §1

USP24 = USP24 (UniProt Q9UPU5)
Sequence of USP24 (Q9UPU5 whole entry): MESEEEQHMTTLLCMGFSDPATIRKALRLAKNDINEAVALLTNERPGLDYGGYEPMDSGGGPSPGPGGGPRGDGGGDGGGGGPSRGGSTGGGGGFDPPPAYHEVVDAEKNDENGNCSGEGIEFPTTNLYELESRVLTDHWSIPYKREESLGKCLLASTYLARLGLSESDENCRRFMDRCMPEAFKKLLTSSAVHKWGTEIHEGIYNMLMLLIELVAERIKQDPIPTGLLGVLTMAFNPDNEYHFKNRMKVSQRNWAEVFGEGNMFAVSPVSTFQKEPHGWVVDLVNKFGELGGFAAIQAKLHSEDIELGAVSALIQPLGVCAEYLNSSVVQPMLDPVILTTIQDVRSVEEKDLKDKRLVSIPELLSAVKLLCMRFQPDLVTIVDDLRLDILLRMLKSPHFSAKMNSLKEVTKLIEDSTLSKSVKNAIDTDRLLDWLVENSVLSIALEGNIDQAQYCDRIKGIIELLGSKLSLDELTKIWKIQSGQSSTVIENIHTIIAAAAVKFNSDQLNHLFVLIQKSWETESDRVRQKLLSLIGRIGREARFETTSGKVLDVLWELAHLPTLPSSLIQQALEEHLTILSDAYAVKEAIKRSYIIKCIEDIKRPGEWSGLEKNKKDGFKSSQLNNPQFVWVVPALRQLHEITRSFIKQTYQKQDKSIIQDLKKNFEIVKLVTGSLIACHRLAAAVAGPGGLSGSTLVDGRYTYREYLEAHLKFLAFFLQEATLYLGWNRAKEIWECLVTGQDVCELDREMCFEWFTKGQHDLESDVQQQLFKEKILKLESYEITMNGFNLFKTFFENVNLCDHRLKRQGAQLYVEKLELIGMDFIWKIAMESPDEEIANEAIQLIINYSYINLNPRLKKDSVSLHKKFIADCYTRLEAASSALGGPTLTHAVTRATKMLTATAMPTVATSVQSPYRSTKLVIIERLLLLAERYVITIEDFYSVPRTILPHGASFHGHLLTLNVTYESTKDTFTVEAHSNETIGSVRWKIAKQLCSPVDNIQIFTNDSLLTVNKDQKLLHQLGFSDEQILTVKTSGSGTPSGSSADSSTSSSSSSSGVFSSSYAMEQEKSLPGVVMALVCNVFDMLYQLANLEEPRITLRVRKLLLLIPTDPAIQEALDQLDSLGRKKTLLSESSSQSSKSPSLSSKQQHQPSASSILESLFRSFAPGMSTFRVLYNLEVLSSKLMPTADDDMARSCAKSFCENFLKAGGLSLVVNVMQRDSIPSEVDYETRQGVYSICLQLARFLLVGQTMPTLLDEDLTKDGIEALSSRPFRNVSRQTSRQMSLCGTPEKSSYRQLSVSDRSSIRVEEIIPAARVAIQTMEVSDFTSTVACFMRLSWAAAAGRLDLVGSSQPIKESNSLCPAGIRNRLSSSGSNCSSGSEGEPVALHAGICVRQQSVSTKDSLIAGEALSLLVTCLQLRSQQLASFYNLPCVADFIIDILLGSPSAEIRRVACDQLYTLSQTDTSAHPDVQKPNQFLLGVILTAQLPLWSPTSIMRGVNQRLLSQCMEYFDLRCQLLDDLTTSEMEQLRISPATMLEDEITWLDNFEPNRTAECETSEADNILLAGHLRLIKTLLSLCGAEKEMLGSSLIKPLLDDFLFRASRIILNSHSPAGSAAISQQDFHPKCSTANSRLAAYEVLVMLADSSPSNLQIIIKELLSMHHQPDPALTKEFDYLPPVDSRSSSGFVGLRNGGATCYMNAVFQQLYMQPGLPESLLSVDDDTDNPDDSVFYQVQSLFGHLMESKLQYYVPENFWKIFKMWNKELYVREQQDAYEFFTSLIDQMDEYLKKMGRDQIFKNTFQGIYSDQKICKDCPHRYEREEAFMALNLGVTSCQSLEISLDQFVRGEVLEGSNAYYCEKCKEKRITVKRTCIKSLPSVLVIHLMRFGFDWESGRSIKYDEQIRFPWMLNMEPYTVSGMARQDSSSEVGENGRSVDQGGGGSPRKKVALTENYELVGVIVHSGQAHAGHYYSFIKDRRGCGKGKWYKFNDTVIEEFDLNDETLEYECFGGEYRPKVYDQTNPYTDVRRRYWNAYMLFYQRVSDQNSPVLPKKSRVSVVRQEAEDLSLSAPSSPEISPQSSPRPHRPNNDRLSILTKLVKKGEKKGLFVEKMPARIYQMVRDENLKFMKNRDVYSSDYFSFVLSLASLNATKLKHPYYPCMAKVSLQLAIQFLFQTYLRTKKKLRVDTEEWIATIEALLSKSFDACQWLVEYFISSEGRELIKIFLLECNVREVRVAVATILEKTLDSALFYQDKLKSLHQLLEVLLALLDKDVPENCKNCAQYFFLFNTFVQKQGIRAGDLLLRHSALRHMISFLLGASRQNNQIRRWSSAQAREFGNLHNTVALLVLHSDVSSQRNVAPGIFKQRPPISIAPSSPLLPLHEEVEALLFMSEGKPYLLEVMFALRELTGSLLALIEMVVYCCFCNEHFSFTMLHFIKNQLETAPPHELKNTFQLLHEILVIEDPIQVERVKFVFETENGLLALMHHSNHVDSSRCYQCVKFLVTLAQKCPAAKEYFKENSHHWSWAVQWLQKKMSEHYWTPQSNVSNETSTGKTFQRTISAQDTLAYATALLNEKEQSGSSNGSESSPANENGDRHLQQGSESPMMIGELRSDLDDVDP
Method in brief: as §1

USP25 = biological target: T3, USP25 (UniProt Q9UHP3)
T3 sequence (whole entry): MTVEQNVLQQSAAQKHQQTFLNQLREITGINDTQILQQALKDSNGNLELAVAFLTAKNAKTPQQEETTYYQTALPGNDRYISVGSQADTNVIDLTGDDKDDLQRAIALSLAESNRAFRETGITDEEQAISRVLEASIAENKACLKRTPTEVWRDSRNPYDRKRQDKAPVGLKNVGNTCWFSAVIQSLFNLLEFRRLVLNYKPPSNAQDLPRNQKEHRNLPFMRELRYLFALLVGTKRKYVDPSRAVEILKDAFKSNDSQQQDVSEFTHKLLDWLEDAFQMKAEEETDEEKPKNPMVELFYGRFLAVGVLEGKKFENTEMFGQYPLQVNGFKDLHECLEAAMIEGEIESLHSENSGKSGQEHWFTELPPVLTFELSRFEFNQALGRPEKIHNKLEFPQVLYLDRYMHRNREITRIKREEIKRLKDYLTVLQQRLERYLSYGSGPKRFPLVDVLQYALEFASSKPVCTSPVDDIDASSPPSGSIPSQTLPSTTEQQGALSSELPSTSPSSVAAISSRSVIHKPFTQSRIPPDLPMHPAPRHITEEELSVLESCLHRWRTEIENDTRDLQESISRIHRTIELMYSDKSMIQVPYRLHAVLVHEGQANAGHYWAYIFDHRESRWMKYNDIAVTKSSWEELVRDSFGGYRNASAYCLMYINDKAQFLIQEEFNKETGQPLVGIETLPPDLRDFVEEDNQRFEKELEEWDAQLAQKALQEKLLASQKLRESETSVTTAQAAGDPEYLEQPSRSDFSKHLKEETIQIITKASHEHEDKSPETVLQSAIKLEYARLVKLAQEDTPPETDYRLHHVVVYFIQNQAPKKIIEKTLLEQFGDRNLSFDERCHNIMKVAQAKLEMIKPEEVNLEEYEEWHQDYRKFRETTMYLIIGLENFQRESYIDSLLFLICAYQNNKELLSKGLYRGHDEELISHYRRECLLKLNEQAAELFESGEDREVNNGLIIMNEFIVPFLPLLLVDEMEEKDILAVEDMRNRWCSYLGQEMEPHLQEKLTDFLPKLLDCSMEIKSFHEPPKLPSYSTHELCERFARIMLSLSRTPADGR
Method in brief: as §1

USP28 = biological target: T4, USP28 (UniProt Q96RU2)
T4 sequence (whole entry): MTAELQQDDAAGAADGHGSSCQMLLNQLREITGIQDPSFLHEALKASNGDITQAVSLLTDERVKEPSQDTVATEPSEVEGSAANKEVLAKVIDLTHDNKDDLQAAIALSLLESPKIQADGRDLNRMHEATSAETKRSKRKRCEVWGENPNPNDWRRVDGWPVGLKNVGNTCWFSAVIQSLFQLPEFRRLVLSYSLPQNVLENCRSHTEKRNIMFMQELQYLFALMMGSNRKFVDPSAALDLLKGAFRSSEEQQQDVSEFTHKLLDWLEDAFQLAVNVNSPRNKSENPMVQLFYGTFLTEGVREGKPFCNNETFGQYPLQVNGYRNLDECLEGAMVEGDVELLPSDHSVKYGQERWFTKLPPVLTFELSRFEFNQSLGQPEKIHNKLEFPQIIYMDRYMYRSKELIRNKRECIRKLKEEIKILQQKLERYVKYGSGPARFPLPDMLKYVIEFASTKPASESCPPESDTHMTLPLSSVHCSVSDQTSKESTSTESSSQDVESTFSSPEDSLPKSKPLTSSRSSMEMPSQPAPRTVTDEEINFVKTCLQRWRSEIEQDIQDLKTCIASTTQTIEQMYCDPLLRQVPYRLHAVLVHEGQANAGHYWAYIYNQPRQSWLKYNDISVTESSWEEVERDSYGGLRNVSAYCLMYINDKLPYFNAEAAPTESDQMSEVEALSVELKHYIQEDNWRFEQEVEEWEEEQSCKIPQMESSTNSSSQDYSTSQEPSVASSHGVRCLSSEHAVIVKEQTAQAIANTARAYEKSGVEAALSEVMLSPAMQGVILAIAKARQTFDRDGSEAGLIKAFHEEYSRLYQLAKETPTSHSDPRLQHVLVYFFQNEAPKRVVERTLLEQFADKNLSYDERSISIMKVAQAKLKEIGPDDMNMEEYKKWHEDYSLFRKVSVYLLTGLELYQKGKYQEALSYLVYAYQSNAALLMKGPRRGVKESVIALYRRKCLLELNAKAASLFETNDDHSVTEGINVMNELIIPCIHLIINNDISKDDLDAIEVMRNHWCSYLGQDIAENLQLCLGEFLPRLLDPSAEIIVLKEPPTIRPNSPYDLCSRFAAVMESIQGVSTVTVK
Method in brief: as §1

Measured: log2 ratio of Biotin-Ahx-Ub-VS probe labelling

O=C(CCl)N1CCC(O)(Cc2ccc(F)cc2)C1 (stereo not given)
inactive: USP19 -0.323 | USP22 -0.265 | USP24 -0.262 | USP25 -0.107 | USP28 -0.353
